Screening results as filed in PubChem.
IL-1B inflam inh – inflammasome signaling inhibition, IL-1 beta readout | THP-1 LPS/ATP IL-1B secretion, AlphaLISA, 16 h; hits give low values | activity change, % at 57.5 µM | 4.7% of 360,000 active | AID 743279; in the data active = activity change below about -50%; inconclusive = mostly about -30% to -49%
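Secreted IL-1B measured by AlphaLISA bead assay after 16 h compound exposure of THP-1 cells; compounds (final up to 57.5 uM) added 1 h before LPS (250 ng/mL) and ATP (1.25 mM) stimulation; lower signal means less secretion.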
TDP1 cell noCPT – qHTS for Inhibitors of human tyrosyl-DNA phosphodiesterase 1 (TDP1): qHTS in cells in absence of CPT; DT40 Tdp1-/- hTDP1 cells, no CPT, ATP luminescence, 48 h; Potency, µM (titrated, usually from 46.2 µM), inactives show top-dose activity change, negative = growth inhibition, actives largely listed as inhibitors; 15% of 420,000 active; AID 686978, 2013; also: potency is read from the fitted curve at half-maximal effect; nearly all actives have a fitted effect of over 55% in size
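DT40 Tdp1-/-;hTDP1 cells, no CPT (DMSO vehicle only), 400 cells/well; compounds pin-transferred; ≥48 hr, 37 °C; CellTiter-Glo 30 min RT dark, luminescence read.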
HT1080NT lethal – kills 2HG-producing HT-1080-NT fibrosarcoma cells; HT-1080-NT fibrosarcoma viability, CellTiter-Glo ATP luminescence, 48 h; Potency, µM (series often up to 46.1 µM), inactives show at the top dose activity, negative = less viability, most hits filed as cytotoxic; 1.6% of 360,000 active; AID 686970;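 also: NT is the 2HG producing partner of a matched IDH1 knockdown line; potency is read from the fitted curve at half-maximal effect; 0% = DMSO-treated cells and -100% = media-only wells without cells; nearly all actives have a fitted effect of over 55% in size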
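Viability of the 2HG-overproducing fibrosarcoma line after 48 hours of compound exposure at 37 degrees C was determined by luminescence with CellTiter-Glo, and concentration-effect curves were then fitted and categorized.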
HT1080 IDH1KD tx – toxicity to HT-1080 IDH1 knockdown cells (counter line). HT-1080 IDH1 knockdown viability, ATP luminescence, 48 h. 2% of 360,000 active. AID 686971. Potency, µM (top dose mostly 46.1 µM), inactives show top-dose activity, negative = toxicity, hits mostly cytotoxic;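 also: potency is read from the fitted curve at half-maximal effect; 0% = DMSO wells and -100% = cell-free medium wells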
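Knockdown cells (IDH1KD HT-1080) received compounds 2 h after plating at 750 cells/well and were kept 48 h at 37 °C in 5% FBS RPMI. A CellTiter-Glo luminescence read gave % activity for curve fitting.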
DT40 TDP1 CPT – DT40-hTDP1 cell growth loss with CPT. chicken DT40 Tdp1-/-;hTDP1 cells + 20 nM CPT, ATP luminescence, 48 h. Potency, µM (doses to about 46.2 µM), for inactives: top-dose activity change, negative = growth inhibition, usual class: inhibitors. 12% of 420,000 active; also: potency is read from the fitted curve at half-maximal effect; nearly all actives have a fitted effect of over 55% in size
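Cell growth measured by CellTiter-Glo luminescence after a minimum 48 h, 37 C compound exposure with 20 nM CPT in Tdp1-knockout DT40 cells stably expressing hTDP1, seeded 400/well; qHTS titration format.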
The depositor's hits bear a star; ? = inconclusive; nt = no result given; ! = not confirmed by another sample; [ ] = remark or other dose. Only some compounds are listed: those with a hit (about 19% of all), similar ones and a draw of the others. Unless noted, calls follow the shape of the dose curve; as a rule, active = well fitted curve in the direction sought with a large enough effect; inconclusive = small, poorly fitted or top-dose-only effect, or another doubt; inactive = no such curve, though single readings can be large; an effect the other way counts as inactive or inconclusive. Unless noted, % is scaled to controls: 0 for no effect and ±100 for the full control effect.

SMILES	IL-1B inflam inh	TDP1 cell noCPT	HT1080NT lethal	HT1080 IDH1KD tx	DT40 TDP1 CPT
O=C(Nc1cccn(Cc2c(Cl)cccc2Cl)c1=O)C1CC1	?	?	0%	-7%	?
Cc1noc(C)c1COc1ccc(C(=O)OCC(=O)NCCN2C(=O)CSC2=O)cc1	25	3%	4%	-6%	-3%
CC1=C(C(N)=O)C(c2cccc(F)c2)n2nc(SCc3ccccc3)nc2N1 (stereo not drawn)	nt	6%	nt	nt	8%
COc1ccc(OC)c(NC(=O)CCC(=O)Oc2ccc(C)cc2)c1	-2	-17%	-8%	-10%	-12%
CCCC(CCC)C(=O)NC1CCN(Cc2ccccc2)CC1	6	-2%	-2%	-6%	7%
Cc1cccc(NC(=O)Nc2ccc3c(c2)N(C)C(=O)CS3)n1	-56*	?	0%	-3%	?
O=C(Sc1ccccc1)c1cccc(Cn2cc(C(F)(F)F)ccc2=O)c1	-12	16µM*	18µM*	23µM*	18µM*
CN(C)S(=O)(=O)c1cccc(NC(=O)COC(=O)c2cn(-c3ccccc3)nc2-c2ccccc2)c1	-21	21µM*	-6%	0%	?
Cc1ccc(S(=O)(=O)CC(=O)N2CCN(c3ccc([N+](=O)[O-])cc3)CC2)cc1	-21	?	-24%	-20%	13µM*
COc1ccc(-n2c(=O)c3ccccc3n(Cc3cccc(C)c3)c2=O)cc1	nt	-20%	nt	nt	?
CCOC(=O)c1ccc(N2C(=O)CC(C)(CC)CC2=O)cc1	60	-8%	-9%	-2%	-5%
CCN(Cc1ccccc1)S(=O)(=O)c1ccc(C(=O)N(CCCN(C)C)c2nc3cc4c(cc3s2)OCCO4)cc1	-95*	?	-18%	?	?
O=C(Nc1ccc2c(c1)OCO2)c1ccc(NC2CC2)c([N+](=O)[O-])c1	-5	21µM*	?	-24%	21µM*
COc1ccc(NC(=O)c2cc(-c3cc(C)ccc3O)n[nH]2)cc1Cl	-8	?	3%	43%	-17%
CCOC(=O)c1ccc(NC(=O)Nc2nc3ccccc3s2)cc1	-10	?	-2%	2%	?
O=C(COC(=O)CSc1ccccc1)NCCNC(=O)COC(=O)CSc1ccccc1	23	?	-2%	0%	?
Cc1ccc2cccnc2c1N	15	-14%	3%	20%	-3%
COc1cc(C(=O)Nc2c(C(=O)O)[nH]c3ccc(Br)cc23)cc(OC)c1OC	20	-14%	-13%	1%	-4%
COc1ccc(C)cc1NC1=C(Cl)C(=O)N(C2CCCCC2)C1=O	4	12µM*	-3%	5%	?
Cc1cc(C)c(C(=O)COC(=O)c2cccc(S(=O)(=O)NCc3ccccc3)c2)cc1C	23	16µM*	-10%	-2%	?
COc1ccc(N2CCN(c3ccc(C(=O)O)cc3[N+](=O)[O-])CC2)cc1	-3	8%	11%	-3%	20%
CCc1ccc(NC(=O)c2ccc(-c3ccccc3)s2)cc1	nt	?	nt	nt	-17%
Cc1cc(NC(=O)CN2C(=O)NC(C)(c3ccc(Cl)cc3)C2=O)no1 (stereo not drawn)	37	-9%	19%	-2%	-5%
Cc1cccc(C2(c3cccc(C)c3)CC2C(=O)Nc2ccc([N+](=O)[O-])cc2O)c1 (stereo not drawn)	-98*	5.2µM*	?	?	8.2µM*
CCOC(=O)c1ccccc1NC(=O)C(=O)Nc1ccc2nc3n(c(=O)c2c1)CCCCC3	nt	-18%	nt	nt	5%
SMILES	IL-1B inflam inh	TDP1 cell noCPT	HT1080NT lethal	HT1080 IDH1KD tx	DT40 TDP1 CPT
COCCCNC(=O)c1oc2c(c1C)-c1nn(Cc3ccc(Cl)cc3)cc1CC2	nt	18µM*	nt	nt	23µM*
CCNC(=O)C1CCN(S(=O)(=O)c2ccc(F)cc2)CC1	2	18µM*	8%	5%	?
C(=C\c1ccco1)/C1=NN(c2ccccc2)C(c2ccco2)C1 (stereo not drawn)	-7	23µM*	-5%	-24%	?
Cc1ccc(S(=O)(=O)N2CCN(C(=O)[C@H](Cc3ccccc3)NC(=O)c3ccco3)CC2)cc1C	-6	16µM*	-3%	-13%	?
Cc1cc(Br)cn2c(Cc3ccsc3)c(-c3ccco3)nc12	-7	?	16µM*	23µM*	?
COc1ccc(/C=C(\NC(=O)c2ccc([N+](=O)[O-])cc2)C(=O)N2CCOCC2)cc1	9	-12%	5%	4%	-4%
Cc1ccc(NC(=O)CN(C)S(=O)(=O)c2ccc3[nH]c4c(c3c2)CCCC4)c(Cl)c1	nt	18µM*	nt	nt	?
COc1ccc(NC(=O)CCc2nc(-c3ccccc3F)no2)cc1	6	2.6µM*	-6%	-18%	?
CC[C@H]1OC(=O)[C@H](C)C(=O)[C@H](C)[C@@H](O[C@@H]2O[C@H](C)C[C@H](N(C)C)[C@H]2O)[C@](C)(OC)C[C@@H](C)C(=O)[C@H](C)[C@H]2N(CCCCn3cnc(-c4cccnc4)c3)C(=O)O[C@]12C	nt	2.1µM*	nt	nt	2.4µM*!
O=C(Nc1ccc(N2CCN(c3ccc(C(F)(F)F)cn3)CC2)nc1)c1cccs1	14	1%	19%	12%	3%
CN(CC(=O)Nc1ccccc1C(F)(F)F)C(=O)CC1OC(=O)c2ccccc21 (stereo not drawn)	8	-6%	-1%	-1%	14%
CCN(CC)CCN1CCn2c3c(c4cc(C)ccc42)CCCC31 (stereo not drawn)	?	23µM*	?	-20%	?
CC(C)(C)c1ccc(C(=O)N2CCC2(C)C(=O)NCc2cccs2)cc1 (stereo not drawn)	0	0.65µM*	?	?	6.5µM*
COc1ccc(-c2c(C)[nH]n3c(=O)c(Cc4ccccc4)c(C)nc23)cc1	-1	21µM*	-16%	?	13µM*
CCn1cc2nc(SCC(=O)Nc3ccccc3F)n(Cc3ccccc3)c(=O)c2n1	-18	?	3%	-5%	?
CCc1ccc(/C=N/NC(=O)c2cc(C3CC3)nc3ccc(Br)cc23)s1	24	4.6µM*	6.5µM*	5.8µM*	2.6µM*
c1ccc(Nc2nc(-c3ccccn3)cs2)cc1	?	7.3µM*	-1%	-3%	13µM*
Cc1nc2ccc(S(=O)(=O)N3CCCCC3)cc2s1	6	-11%	0%	-7%	0%
COc1ccc(/C=N/NC(=O)c2ccoc2C)cc1OC	5	-4%	28%	29%	-6%
O=C(CC1CC2CCC1C2)Nc1nc(-c2ccccn2)cs1 (stereo not drawn)	91	6.5µM*	-2%	-26%	?
O=C(COc1ccccc1Cl)Nc1ccc(OCc2cc(=O)n3ccsc3n2)cc1	nt	9%	nt	nt	3%
O=C1C(=O)N(CCS(=O)(=O)c2ccccc2)c2ccc(F)cc21	3	?	-4%	-22%	21µM*
O=C(NCc1ccco1)c1cc(-c2ccc(Cl)cc2)on1	0	-18%	-5%	4%	-20%
CCOC(=O)c1c(N2C(=O)C3C4C=CC(O4)C3C2=O)sc2c1CCCC2 (stereo not drawn)	-13	16µM*	-19%	-16%	8.2µM*
CO[C@H]1[C@H](NC(=O)c2ccco2)c2ccccc2C12CCN(Cc1cnn(-c3ccccc3)c1)CC2	nt	-18%	nt	nt	11%[9.04 µM]
